Inconclusive results are not listed.
assay: qHTS Assay for Lipid Storage Modulators (AID 1519); settings: Drosophila S3 cells, BODIPY lipid droplet/cell ratio, laser cytometry; measured here: lipid channel max response; cells loaded with oleic acid
Summary of the method: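 Cells seeded at 5,000 per well were treated with compounds over a concentration series and loaded with oleic acid (400 uM, as added). Lipid droplet fluorescence (488 nm excitation, 500-530 nm channel) was read by laser-scanning cytometry and normalized to 20 uM Triacsin C.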

| Compound | max response [%] |
| --- | --- |
| COC(=O)N1CCC2(CCCN(Cc3ccccc3OC)C2)CC1 | 15.9 |
| Cc1noc(C)c1C(=O)N1CCC[C@@]2(CCN(Cc3ccccc3)C2)C1 | 22.2 |
| O=S(=O)(c1ccccc1)N1CCC2(CCCN(c3ncccn3)C2)CC1 | 5.88 |
| COc1ccc(NC(=O)N2CCCC3(CCNCC3)C2)cc1 | 0.941 |
| COc1ccc(NC(=O)N2CC3(CCN(C(C)=O)CC3)C2)cc1 | 23.3 |
| CC(=O)N1CCC2(CC1)CN(c1ccccc1)C2 | 26.6 |
| COc1ccccc1CN1CC[C@@]2(CCCN(C(=O)c3cccn3C)C2)C1 | 13.2 |
| Cn1cccc1C(=O)N1CCC[C@@]2(CCN(Cc3cc(C(F)(F)F)cc(C(F)(F)F)c3)C2)C1 | -1.35 |
| COc1ccccc1CN1CC[C@@]2(CCCN(C(C)=O)C2)C1 | -1 |
| COc1ccccc1CN1CC[C@@]2(CCCN(S(C)(=O)=O)C2)C1 | 13.7 |
| O=C(c1csnn1)N1CCC2(CC1)CN(c1ccccc1)C2 | 20.7 |
| COc1ccc(NC(=O)N2CC[C@@]3(CCCN(C(=O)c4cnccn4)C3)C2)cc1 | 9.8 |
| CC(C)CN1CC[C@@]2(CCCN(C(=O)c3csnn3)C2)C1 | 2.01 |
| CC(=O)N1CCC2(CC1)CCN(C(=O)Nc1cccc(F)c1)CC2 | 16.9 |
| O=C(c1cnccn1)N1CCC2(CCCN(c3ccccc3)C2)CC1 | 29.2 |
| O=C(c1ccncc1)N1CCC2(CC1)CCN(C(c1ccccc1)c1ccccc1)CC2 | 4.49 |
| COCC(=O)N1CCC[C@@]2(CCN(C(=O)Nc3cccc(F)c3)C2)C1 | 23.6 |
| CC(C)NC(=O)N1CCCC2(CCN(C(=O)c3cccc(F)c3)CC2)C1 | 27.6 |
| COc1ccccc1CN1CCC2(CC1)CCN(C(C)=O)CC2 | 3.76 |
| N#Cc1ccc(CN2CCCC3(CCN(C(=O)c4cccc(F)c4)CC3)C2)cc1 | 19.8 |

| Compound | max response [%] |
| --- | --- |
| O=C(c1ccco1)N1CCC2(CC1)CN(C(c1ccccc1)c1ccccc1)C2 | 9.48 |
| CS(=O)(=O)N1CCC2(CC1)CN(Cc1cc(C(F)(F)F)cc(C(F)(F)F)c1)C2 | 0.681 |
| CC(C)NC(=O)N1CCCC2(CCN(C(=O)c3cc(C(F)(F)F)cc(C(F)(F)F)c3)CC2)C1 | 12 |
| N#Cc1cccc(NC(=O)N2CCC3(CC2)CCN(C(=O)c2csnn2)CC3)c1 | 22.3 |
| O=C(Oc1ccccc1)N1CCC[C@@]2(CCN(c3ncccn3)C2)C1 | 17.1 |
| COCC(=O)N1CCC[C@@]2(CCN(Cc3ccccc3OC)C2)C1 | 5.61 |
| CC(C)NC(=O)N1CC[C@@]2(CCCN(C(=O)c3cc(C(F)(F)F)cc(C(F)(F)F)c3)C2)C1 | 20.3 |
| O=C(Nc1cccc(F)c1)N1CC[C@@]2(CCCNC2)C1 | 6.61 |
| COCC(=O)N1CCC2(CCCN(C(=O)Nc3ccc(OC)cc3)C2)CC1 | 18.7 |
| O=C(c1ccco1)N1CCC[C@@]2(CCN(Cc3ccccc3)C2)C1 | 7.17 |
| CC(=O)N1CCC2(CCCN(C(c3ccccc3)c3ccccc3)C2)CC1 | 12.6 |
| COc1cccc(-c2ccc3ncnc(NC4CCNCC4)c3c2)c1 | 2.37 |
| COc1ccccc1CN1CCCC2(CCN(S(C)(=O)=O)CC2)C1 | -12.2 |
| O=C(c1csnn1)N1CCC[C@@]2(CCN(Cc3nccs3)C2)C1 | 25.3 |
| O=C(c1csnn1)N1CCC2(CC1)CCN(c1ccccc1)CC2 | 6.57 |
| CC(C)CN1CC[C@@]2(CCCN(C(=O)c3cnccn3)C2)C1 | 22.3 |
| CN(C)c1ncc2ncc(=O)n(Cc3ccc(F)cc3)c2n1 | 11.9 |
| O=C(c1ccco1)N1CCC[C@@]2(CCN(c3ccccc3)C2)C1 | 4.34 |
| CC(C)CN1CC[C@@]2(CCCN(S(=O)(=O)c3ccccc3)C2)C1 | 9.28 |

— PubChem BioAssay (NCATS)
